# Experiments:
# Experiment in all cases: SPOT peptide array binding signal intensity (averaged, normalized) (arbitrary units (background-subtracted, floor 0; scale differs between SH3 domains)); higher = stronger binding of the SH3 domain to the peptide
# AgAbp1 = target: AgAbp1
# Procedure, shortened: (§1)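 GST-SH3 fusions from four yeast species, purified on glutathione Sepharose, were incubated at 10 μg/ml overnight at 4°C on membranes of synthetic 15-mer peptides in which cysteines were replaced with serines. Binding signal is the normalized, background-subtracted spot intensity averaged over replicates, in domain-specific arbitrary units.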
# AgBbc1 = target: AgBbc1
# Procedure, shortened: as §1
# AgBem1-D1 = target: AgBem1-D1
# Procedure, shortened: as §1
# AgBzz1-D1 = target: AgBzz1-D1
# Procedure, shortened: as §1
# AgBzz1-D2 = target: AgBzz1-D2
# Procedure, shortened: as §1
# AgCyk3 = target: AgCyk3
# Procedure, shortened: as §1
# AgFus1 = target: AgFus1
# Procedure, shortened: as §1
# AgHof1 = target: AgHof1
# Procedure, shortened: as §1
# AgHse1 = target: AgHse1
# Procedure, shortened: as §1
# AgLsb1 = target: AgLsb1
# Procedure, shortened: as §1
# AgLsb4 = target: AgLsb4
# Procedure, shortened: as §1
# AgMyo5 = target: AgMyo5
# Procedure, shortened: as §1
# AgNbp2 = target: AgNbp2
# Procedure, shortened: as §1
# AgRvs167 = target: AgRvs167
# Procedure, shortened: as §1
# AgSho1 = target: AgSho1
# Procedure, shortened: as §1
# AgSla1-D1-D2 = target: AgSla1-D1-D2
# Procedure, shortened: as §1
# AgSla1-D3 = target: AgSla1-D3
# Procedure, shortened: as §1
# CaAbp1-D1 = target: CaAbp1-D1
# Procedure, shortened: as §1
# CaAbp1-D2 = target: CaAbp1-D2
# Procedure, shortened: as §1
# CaBbc1 = target: CaBbc1
# Procedure, shortened: as §1
# CaBem1-D1 = target: CaBem1-D1
# Procedure, shortened: as §1
# CaBzz1-D1 = target: CaBzz1-D1
# Procedure, shortened: as §1
# CaBzz1-D2 = target: CaBzz1-D2
# Procedure, shortened: as §1
# CaCyk3 = target: CaCyk3
# Procedure, shortened: as §1
# CaFus1 = target: CaFus1
# Procedure, shortened: as §1
# CaHof1 = target: CaHof1
# Procedure, shortened: as §1
# CaHse1 = target: CaHse1
# Procedure, shortened: as §1
# CaLsb1 = target: CaLsb1
# Procedure, shortened: as §1
# CaLsb4 = target: CaLsb4
# Procedure, shortened: as §1
# CaMyo5 = target: CaMyo5
# Procedure, shortened: as §1
# CaNbp2 = target: CaNbp2
# Procedure, shortened: as §1
# CaRvs167 = target: CaRvs167
# Procedure, shortened: as §1
# CaRvs167-3 = target: CaRvs167-3
# Procedure, shortened: as §1
# CaSho1 = target: CaSho1
# Procedure, shortened: as §1
# CaSla1-D1-D2 = target: CaSla1-D1-D2
# Procedure, shortened: as §1
# CaSla1-D3 = target: CaSla1-D3
# Procedure, shortened: as §1
# ScAbp1 = target: ScAbp1
# Procedure, shortened: as §1
# ScBbc1 = target: ScBbc1
# Procedure, shortened: as §1
# ScBem1-D1 = target: ScBem1-D1
# Procedure, shortened: as §1
# ScBzz1-D1 = target: ScBzz1-D1
# Procedure, shortened: as §1
# ScBzz1-D2 = target: ScBzz1-D2
# Procedure, shortened: as §1
# ScCyk3 = target: ScCyk3
# Procedure, shortened: as §1
# ScFus1 = target: ScFus1
# Procedure, shortened: as §1
# ScHof1 = target: ScHof1
# Procedure, shortened: as §1
# ScHse1 = target: ScHse1
# Procedure, shortened: as §1
# ScLsb1 = target: ScLsb1
# Procedure, shortened: as §1
# ScLsb2 = target: ScLsb2
# Procedure, shortened: as §1
# ScLsb3 = target: ScLsb3
# Procedure, shortened: as §1
# ScLsb4 = target: ScLsb4
# Procedure, shortened: as §1
# ScMyo3 = target: ScMyo3
# Procedure, shortened: as §1
# ScMyo5 = target: ScMyo5
# Procedure, shortened: as §1
# ScNbp2 = target: ScNbp2
# Procedure, shortened: as §1
# ScPex13 = target: ScPex13
# Procedure, shortened: as §1
# ScRvs167 = target: ScRvs167
# Procedure, shortened: as §1
# ScSho1 = target: ScSho1
# Procedure, shortened: as §1
# ScSla1-D1-D2 = target: ScSla1-D1-D2
# Procedure, shortened: as §1
# ScSla1-D3 = target: ScSla1-D3
# Procedure, shortened: as §1
# SpAbp1-D1 = target: SpAbp1-D1
# Procedure, shortened: as §1
# SpBbc1 = target: SpBbc1
# Procedure, shortened: as §1
# SpBzz1-D1 = target: SpBzz1-D1
# Procedure, shortened: as §1
# SpBzz1-D2 = target: SpBzz1-D2
# Procedure, shortened: as §1
# SpCyk3 = target: SpCyk3
# Procedure, shortened: as §1
# SpHof1 = target: SpHof1
# Procedure, shortened: as §1
# SpHof1-2 = target: SpHof1-2
# Procedure, shortened: as §1
# SpHof1-3 = target: SpHof1-3
# Procedure, shortened: as §1
# SpHse1 = target: SpHse1
# Procedure, shortened: as §1
# SpLsb1 = target: SpLsb1
# Procedure, shortened: as §1
# SpLsb4 = target: SpLsb4
# Procedure, shortened: as §1
# SpMyo1 = target: SpMyo1
# Procedure, shortened: as §1
# SpNbp2 = target: SpNbp2
# Procedure, shortened: as §1
# SpPex13 = target: SpPex13
# Procedure, shortened: as §1
# SpRvs167 = target: SpRvs167
# Procedure, shortened: as §1
# SpSla1-D1-D2 = target: SpSla1-D1-D2
# Procedure, shortened: as §1
# SpSla1-D3 = target: SpSla1-D3
# Procedure, shortened: as §1
binder,measurement,setting,value
YVRRRPRVRLEPLLS,SPOT peptide array binding signal intensity,AgAbp1,116
same,SPOT peptide array binding signal intensity,AgBbc1,30.5
same,SPOT peptide array binding signal intensity,AgBem1-D1,62.5
same,SPOT peptide array binding signal intensity,AgBzz1-D1,152
same,SPOT peptide array binding signal intensity,AgBzz1-D2,91.5
same,SPOT peptide array binding signal intensity,AgCyk3,6.5
same,SPOT peptide array binding signal intensity,AgFus1,928
same,SPOT peptide array binding signal intensity,AgHof1,35
same,SPOT peptide array binding signal intensity,AgHse1,936
same,SPOT peptide array binding signal intensity,AgLsb1,17.2
same,SPOT peptide array binding signal intensity,AgLsb4,138
same,SPOT peptide array binding signal intensity,AgMyo5,6
same,SPOT peptide array binding signal intensity,AgNbp2,424
same,SPOT peptide array binding signal intensity,AgRvs167,14.1
same,SPOT peptide array binding signal intensity,AgSho1,263
same,SPOT peptide array binding signal intensity,AgSla1-D1-D2,258
same,SPOT peptide array binding signal intensity,AgSla1-D3,15.8
same,SPOT peptide array binding signal intensity,CaAbp1-D1,603
same,SPOT peptide array binding signal intensity,CaAbp1-D2,652
same,SPOT peptide array binding signal intensity,CaBbc1,150
same,SPOT peptide array binding signal intensity,CaBem1-D1,81.5
same,SPOT peptide array binding signal intensity,CaBzz1-D1,184
same,SPOT peptide array binding signal intensity,CaBzz1-D2,108
same,SPOT peptide array binding signal intensity,CaCyk3,45.5
same,SPOT peptide array binding signal intensity,CaFus1,589
same,SPOT peptide array binding signal intensity,CaHof1,0.75
same,SPOT peptide array binding signal intensity,CaHse1,107
same,SPOT peptide array binding signal intensity,CaLsb1,0.75
same,SPOT peptide array binding signal intensity,CaLsb4,164
same,SPOT peptide array binding signal intensity,CaMyo5,8.25
same,SPOT peptide array binding signal intensity,CaNbp2,887
same,SPOT peptide array binding signal intensity,CaRvs167,23.8
same,SPOT peptide array binding signal intensity,CaRvs167-3,82.6
same,SPOT peptide array binding signal intensity,CaSho1,898
same,SPOT peptide array binding signal intensity,CaSla1-D1-D2,114
same,SPOT peptide array binding signal intensity,CaSla1-D3,5.25
same,SPOT peptide array binding signal intensity,ScAbp1,128
same,SPOT peptide array binding signal intensity,ScBbc1,24.8
same,SPOT peptide array binding signal intensity,ScBem1-D1,46.5
same,SPOT peptide array binding signal intensity,ScBzz1-D1,58.5
same,SPOT peptide array binding signal intensity,ScBzz1-D2,117
same,SPOT peptide array binding signal intensity,ScCyk3,79.5
same,SPOT peptide array binding signal intensity,ScFus1,706
same,SPOT peptide array binding signal intensity,ScHof1,0.5
same,SPOT peptide array binding signal intensity,ScHse1,2260
same,SPOT peptide array binding signal intensity,ScLsb1,22.5
same,SPOT peptide array binding signal intensity,ScLsb2,8
same,SPOT peptide array binding signal intensity,ScLsb3,558
same,SPOT peptide array binding signal intensity,ScLsb4,29.5
same,SPOT peptide array binding signal intensity,ScMyo3,6.25
same,SPOT peptide array binding signal intensity,ScMyo5,3
same,SPOT peptide array binding signal intensity,ScNbp2,548
same,SPOT peptide array binding signal intensity,ScPex13,18.2
same,SPOT peptide array binding signal intensity,ScRvs167,30.8
same,SPOT peptide array binding signal intensity,ScSho1,1070
same,SPOT peptide array binding signal intensity,ScSla1-D1-D2,309
same,SPOT peptide array binding signal intensity,ScSla1-D3,29.9
same,SPOT peptide array binding signal intensity,SpAbp1-D1,252
same,SPOT peptide array binding signal intensity,SpBbc1,23.2
same,SPOT peptide array binding signal intensity,SpBzz1-D1,125
same,SPOT peptide array binding signal intensity,SpBzz1-D2,4.62
same,SPOT peptide array binding signal intensity,SpCyk3,2
same,SPOT peptide array binding signal intensity,SpHof1,97.6
same,SPOT peptide array binding signal intensity,SpHof1-2,29.5
same,SPOT peptide array binding signal intensity,SpHof1-3,256
same,SPOT peptide array binding signal intensity,SpHse1,834
same,SPOT peptide array binding signal intensity,SpLsb1,7.88
same,SPOT peptide array binding signal intensity,SpLsb4,254
same,SPOT peptide array binding signal intensity,SpMyo1,5.25
same,SPOT peptide array binding signal intensity,SpNbp2,673
same,SPOT peptide array binding signal intensity,SpPex13,61.8
same,SPOT peptide array binding signal intensity,SpRvs167,23
same,SPOT peptide array binding signal intensity,SpSla1-D1-D2,9
same,SPOT peptide array binding signal intensity,SpSla1-D3,87
